Drawing on PubChem BioAssay (NCI), this text covers growth for 13 molecules.

The panel holds about 83,000 compounds, 20% with a hit somewhere; the sample as a whole holds those more often.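 Results are percent growth after 48 hours of single-concentration exposure. 100 means growth as in untreated cells, lower positive values show inhibition; negative values down to -100 show cell death.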 Values without a mark were called inactive. Active and inactive are the calls of the source. Rule for the calls: active = growth percent below 10; inactive = the rest.

Among the test systems are NCI/ADR-RES ovarian; T-47D breast; BT-549 breast; MDA-MB-435 melanoma; SW-620 colon; MCF7 breast; HCT-116 colon; HCC-2998 colon; KM12 colon.
What all share (test): NCI-60 one-dose screen, 48 h (100 = growth as untreated, 0 = no growth, -100 = all killed)
Settings in all cases: 10 µM unless noted

Turning to `CC[C@]12C=CCN3CC[C@@]4(c5ccc(OC)cc5N(C)[C@H]4[C@@](O)(C(=O)OC)[C@@H]1OC(=O)CCCC[P+](c1ccccc1)(c1ccccc1)c1ccccc1)[C@@H]32`, the growth was 91.6% in the experiment on NCI/ADR-RES ovarian; 4.99% (active) in the experiment with T-47D breast; -1.04% (active) with BT-549 breast; -19.7% (active) with MDA-MB-435 melanoma; 29.4% in the experiment with SW-620 colon; 4.69% (active) in the experiment on MCF7 breast. Further, the results for the growth with HCT-116 colon, with HCC-2998 colon and in the experiment with KM12 colon were 8.03% (active), 15.9% and 3.15% (active), respectively.

For `CC[CH2][Sn]([Cl])([Cl])[CH2]CC`, the growth with NCI/ADR-RES ovarian was 106%; in the experiment with T-47D breast, -3.16% (active); in the experiment with BT-549 breast, 60.7%; with MDA-MB-435 melanoma it was 79.8%; with SW-620 colon, 36.9%; in the experiment on MCF7 breast, 50.4%. Also, the growth is 79.9% in the experiment with HCT-116 colon, 87.7% in the experiment on HCC-2998 colon and 101% in the experiment on KM12 colon.

In the case of `CCCC(=O)O[C@@H]1C[C@H]2C[C@@H](O[C@@H]3O[C@@H](C)[C@@H](O)[C@@H](O)[C@H]3OC)C[C@@H](C[C@@H](C)/C=C/C=C\C[C@@H]3O[C@@H](C[C@@H]3C)[C@@H](O)C[C@H]3C[C@@]1(O)C(=O)O3)O2`, the growth was 67.6% in the experiment with NCI/ADR-RES ovarian; 17.4% with T-47D breast; 46.9% in the experiment with BT-549 breast; 59.1% in the experiment on MDA-MB-435 melanoma; 87.4% in the experiment with SW-620 colon; 25.7% in the experiment on MCF7 breast. In addition, the growth with HCT-116 colon is 56.3%; in the experiment on HCC-2998 colon, 59.4%; with KM12 colon, 65.3%.

`CC(=O)[C@H]1CC[C@H]2[C@@H]3CC[C@H]4C[C@H](N)CC[C@]4(C)[C@H]3CC[C@]12C`: the growth is 89.4% with NCI/ADR-RES ovarian; 91% with T-47D breast; 70.5% with BT-549 breast; 65.1% with MDA-MB-435 melanoma; 72.2% with SW-620 colon; 70.6% with MCF7 breast. Besides, the growth in the experiment with HCT-116 colon was 40.6%; with HCC-2998 colon, 92.8%; with KM12 colon it was 80.2%.

`CCC(CC)CC1(C)CC2(C)CCOC2OO1` (configuration not stated): the growth with NCI/ADR-RES ovarian was 104%; in the experiment with T-47D breast, 97.8%; with BT-549 breast, 112%; in the experiment on MDA-MB-435 melanoma, 109%; with SW-620 colon, 104%; in the experiment with MCF7 breast it was 104%. Besides, the growth was 108% in the experiment with HCT-116 colon, 93.4% in the experiment on HCC-2998 colon and 111% with KM12 colon.

Consider `CN(C)C(=O)Oc1ccccc1-c1ccccc1`, for which the growth in the experiment with NCI/ADR-RES ovarian was 102%; in the experiment with T-47D breast, 93.3%; in the experiment on BT-549 breast, 90.7%; with MDA-MB-435 melanoma, 112%; in the experiment on SW-620 colon, 109%; with MCF7 breast it was 105%. Moreover, the growth is 111% in the experiment with HCT-116 colon, 96.1% in the experiment with HCC-2998 colon and 103% in the experiment on KM12 colon.

For `COc1ccc(S(=O)(=O)N(Cc2ccc3c(c2)C=CC(C)(C)O3)c2ccccc2)cc1OC`, the growth in the experiment on NCI/ADR-RES ovarian was 68.7%; with T-47D breast, 55.1%; with BT-549 breast, 54%; in the experiment on MDA-MB-435 melanoma it was 87.3%; in the experiment with SW-620 colon, 87.1%; in the experiment with MCF7 breast, 50.7%. The growth with HCT-116 colon is 63%; in the experiment on HCC-2998 colon, 73.6%; in the experiment on KM12 colon it was 88.7%.

As for `CC(=O)[O][Hg][c]1c(N)c(C)cc(C)c1F`, the growth was 74.6% in the experiment with NCI/ADR-RES ovarian; -20% (active) in the experiment with T-47D breast; -14% (active) in the experiment on BT-549 breast; -60.5% (active) with MDA-MB-435 melanoma; -19.5% (active) with SW-620 colon; -5.09% (active) in the experiment with MCF7 breast. Moreover, the growth was 25.7% in the experiment on HCT-116 colon, 93.7% in the experiment with HCC-2998 colon and 81.4% in the experiment on KM12 colon.

Consider `Clc1ccc(COC(Cn2ccnc2)c2ccc(Cl)cc2Cl)cc1` (configuration not stated), for which the growth is 23.3% with NCI/ADR-RES ovarian; 48.3% in the experiment with T-47D breast; 55.9% in the experiment on BT-549 breast; 27.5% in the experiment with MDA-MB-435 melanoma; 34.3% with SW-620 colon; 57.9% in the experiment on MCF7 breast. In addition, the values for the growth in the experiment on HCT-116 colon, in the experiment on HCC-2998 colon and in the experiment on KM12 colon were 33.6%, 64.2% and 29.1%, respectively.

Regarding `Oc1c(O)c(Cl)c(Cl)c(Cl)c1Cl`, the growth with NCI/ADR-RES ovarian is 11.7%; in the experiment on T-47D breast, 15.1%; with BT-549 breast it was 52.5%; in the experiment on MDA-MB-435 melanoma, 30.8%; in the experiment on SW-620 colon, 28%; in the experiment with MCF7 breast it was 13.5%. The figures for the growth in the experiment on HCT-116 colon, in the experiment with HCC-2998 colon and with KM12 colon were 16.4%, 72.8% and 30.4%, respectively.

In the case of `CCC(O)(CN)c1ccccc1` (configuration not stated), the growth is 105% with NCI/ADR-RES ovarian; 99.6% in the experiment on T-47D breast; 104% in the experiment with BT-549 breast; 105% in the experiment with MDA-MB-435 melanoma; 100% in the experiment on SW-620 colon; 102% in the experiment with MCF7 breast. In addition, the growth is 99.8% with HCT-116 colon, 106% in the experiment with HCC-2998 colon and 103% with KM12 colon.

For the molecule `CC[C@]12C=CCN3CC[C@]4(C(=C(C(=O)OC)C1)Nc1cc(OC)c(OC(C)=O)cc14)[C@@H]32`, the growth in the experiment on NCI/ADR-RES ovarian is 9.28% (active); in the experiment with T-47D breast it was 51.4%; in the experiment on BT-549 breast it was 3.35% (active); in the experiment with MDA-MB-435 melanoma it was 3.75% (active); with SW-620 colon, 15.8%; in the experiment with MCF7 breast, 13.1%. For the same molecule, the results for the growth with HCT-116 colon, with HCC-2998 colon and with KM12 colon were 12%, 12.8% and 9.09% (active), respectively.

`CC(C)[C@]12O[C@H]1[C@@H]1O[C@]13[C@]1(O[C@H]1C[C@H]1c4c(C(=O)c5ccccc5)oc(OC(=O)c5ccccc5)c4CC[C@@]13C)[C@@H]2O`: the growth with NCI/ADR-RES ovarian was 8.83% (active); with T-47D breast it was 6.53% (active); with BT-549 breast it was -24.3% (active); with MDA-MB-435 melanoma, -87.9% (active); in the experiment on SW-620 colon, -3.73% (active); in the experiment on MCF7 breast, 12.5%. Also, the growth is 5.12% (active) in the experiment on HCT-116 colon, -15.3% (active) in the experiment on HCC-2998 colon and -15.7% (active) with KM12 colon.
